Measured values reported in PubChem BioAssay (NCATS).
Inconclusive results are not listed. Activity calls are given as the source filed them. Calls come from the whole dose curve; as a rule, active = well fitted inhibition curve with a large enough effect; inconclusive = small, poorly fitted or top-dose-only effect; inactive = flat fitted curve, though single readings scatter.

Key:
Test in all cases: Cytotoxic Profiling of Annotated Libraries Using Quantitative High-Throughput Screening (AID 1296008); note: nearly all actives have a fitted effect of over 60% in size
Details in all cases: Five cell lines viability, CellTiter-Glo ATP luminescence, 48-72 h; max response: stronger effect = lower value
[1] = system: CRL-7250
In short: (§1)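 Compounds were pin-transferred onto cells and incubated 48 or 72 hr at 37 degree Celsius, 95% humidity. CellTiter-Glo was added, plates sat 10 min at room temperature, then ATP-coupled luminescence was imaged as the viability read-out.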

[2] = system: HEK293
In short: as §1

[3] = system: HaCat
In short: as §1

Measured: max response
% is set by controls: 0 for no effect and ±100 for the full control effect.

C=C1CC2C3(C)C(O)CC(=O)C(C)(C)C3C(OC(C)=O)C(OC(C)=O)C2(C)C2C(=O)OC(C)(C(=O)OC)C(=O)C12C (configuration not stated)
inactive: [1] | [2] | [3] 3.78%

CC[C@H]1OC(=O)[C@H](C)[C@@H](O[C@H]2C[C@@](C)(OC)[C@@H](O)[C@H](C)O2)[C@H](C)[C@@H](O[C@@H]2O[C@H](C)C[C@H](N(C)C)[C@H]2O)[C@@](C)(O)C[C@@H](C)[C@@H]2N[C@@H](COCCOC)OC([C@H]2C)[C@]1(C)O
inactive: [1] -11.1% | [2] | [3] -20.8%

CC1CCC2C(C)(C)C(O)CCC2(C)C12Cc1c(O)cc3c(c1O2)CN(C(CCC(N)=O)C(=O)O)C3=O (configuration not stated)
inactive: [1] 0.113% | [2] | [3] 2.99%

CC1(C)O[C@@]2(C)CC[C@@H]1C[C@@H]2OC1OC(CO)C(O)C(O)C1O (some centres not stated)
inactive: [1] | [2] | [3] -5.55%
